# Where “and” joins values, the source holds several entries; their conditions need not be identical. Equal values may be shown once. Inconclusive results are not listed. Some structures have more than one record in an assay (separate samples or runs), and their calls can disagree. Calls of active or inactive are those of the source. How the source made its calls, unless noted: active means hit-call score of the fitted dose curve at least 0.9, where 1 is the maximum; inactive means score below 0.9.
# Key:
# [1] = ATG_BRE_CIS: Attagene CIS-FACTORIAL HepG2 Assay for human Bone Morphogenetic Protein (BMP) Response Element (BRE) (AID 2282933); conditions: HepG2 BMP response element reporter, Attagene transcription factor profiling; actives raise or lower the signal
# Method in brief: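 Read-out: reporter mRNA induction quantified by RT-PCR and capillary electrophoresis after 24 h chemical exposure of transfected HepG2 cells. Endogenous factor activity on the BMP response element; gain or loss fitted against DMSO baseline.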
# [2] = ATG_FoxO_CIS: Attagene CIS-FACTORIAL HepG2 Assay for human Forkhead box O (FoxO) (AID 2282943); conditions: HepG2 Attagene cis-reporter, FoxO element, mRNA; actives raise or lower the signal
# Method in brief: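 HepG2, transient MRTU transfection (cis element, endogenous TFs). Dose 24 h. TriZol RNA → oligo(dT) RT → PCR → 6-FAM primer extension → HpaI cut → CE. Gain/loss vs DMSO.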
# [3] = ATG_GRE_CIS: Attagene CIS-FACTORIAL HepG2 Assay for human Glucocorticoid Response Elements (GRE) (AID 2282947); conditions: HepG2 GRE cis-reporter, Attagene multiplex mRNA; actives raise or lower the signal
# Method in brief: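 Multiplexed cis-reporter mRNA induction, HepG2, 24 h post-dose. RT-PCR, FAM-labelled, HpaI-digested amplicons by CE. Bidirectional fit vs DMSO.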
# [4] = ATG_PPRE_CIS: Attagene CIS-FACTORIAL HepG2 Assay for human Peroxisome Proliferator-activated Response Element (PPRE) (AID 2282958); conditions: HepG2 PPRE cis-element reporter, Attagene transcription factor profiling; actives raise or lower the signal
# Method in brief: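 DMSO served as negative control and baseline for bidirectional curve fitting. Signal came from PPRE-regulated reporter mRNA in HepG2 cells, measured 24 h post-dosing by RT-PCR, 6-FAM primer extension and capillary electrophoresis.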
# [5] = ATG_Sox_CIS: Attagene CIS-FACTORIAL HepG2 Assay for human SRY-box transcription factor (SOX) (AID 2282960); conditions: HepG2 Attagene cis-factorial SOX reporter, mRNA; actives raise or lower the signal
# Method in brief: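 Fluorescence-labelled cDNA fragments from reporter transcripts, sized by CE, give the signal. Cells: HepG2, transiently transfected with cis-regulated reporter units. Exposure 24 h; DMSO negative control; bidirectional curve fitting.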
# [6] = ATG_SREBP_CIS: Attagene CIS-FACTORIAL HepG2 Assay for human Sterol Regulatory Element Binding (SREBP) (AID 2282962); conditions: HepG2 Attagene cis-factorial SREBP reporter, mRNA; actives raise or lower the signal
# Method in brief: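 Endogenous factor activity is measured in HepG2 through multiplexed reporter units under cis-element control. Following a 24 h incubation, reporter transcripts are reverse-transcribed, PCR-amplified and sized by capillary electrophoresis; activity is fitted in both directions relative to DMSO.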
# [7] = biological target: Hepatocyte nuclear factor 4-alpha (Homo sapiens) (UniProt P41235); test: ATG_HNF4a_TRANS: Attagene TRANS-FACTORIAL HepG2 Assay for human Hepatocyte Nuclear Factor 4 alpha (HNF4a) (AID 2282982; active means hit-call score of the fitted dose curve at least 0.9, where 1 is the maximum); conditions: HepG2 HNF4a transactivation reporter, mRNA readout
# Chain of Hepatocyte nuclear factor 4-alpha (Homo sapiens) (P41235 whole entry, looked up): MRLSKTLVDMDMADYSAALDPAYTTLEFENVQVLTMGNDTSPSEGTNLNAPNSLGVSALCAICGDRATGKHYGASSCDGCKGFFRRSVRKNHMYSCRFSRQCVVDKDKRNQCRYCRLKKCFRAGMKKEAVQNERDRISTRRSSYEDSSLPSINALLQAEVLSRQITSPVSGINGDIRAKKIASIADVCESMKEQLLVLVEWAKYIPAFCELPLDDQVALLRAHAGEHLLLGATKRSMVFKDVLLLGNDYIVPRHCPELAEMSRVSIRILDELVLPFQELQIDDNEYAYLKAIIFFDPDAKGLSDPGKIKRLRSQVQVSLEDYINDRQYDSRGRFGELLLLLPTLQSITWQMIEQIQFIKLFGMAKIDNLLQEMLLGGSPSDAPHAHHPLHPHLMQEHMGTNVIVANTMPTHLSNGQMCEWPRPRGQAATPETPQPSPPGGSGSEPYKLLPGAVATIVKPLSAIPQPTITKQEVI
# Method in brief: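 Multiplexed reporter assay: transfected HepG2, 24 h exposure, total RNA → oligo(dT) RT → PCR → 6-FAM extension → HpaI digest → CE fluorescence. DMSO = negative control.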
# [8] = ATG_M_06_TRANS: Attagene TRANS-FACTORIAL HepG2 Assay for M06 Transcription Factor (Internal Marker) (AID 2282983; active means hit-call score of the fitted dose curve at least 0.9, where 1 is the maximum;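 further: reporter transcript level by RT-PCR then capillary electrophoresis fluorescence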); conditions: HepG2 Attagene TRANS M06 internal marker reporter
# Method in brief: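 mRNA levels of a reporter transcript, quantified as FAM fluorescence on capillary electrophoresis, served as readout. HepG2 cells expressing exogenous GAL4-chimera reporter constructs were exposed for 24 h. Gain of signal over DMSO was evaluated.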
# [9] = biological target: Nuclear respiratory factor 1 (Homo sapiens) (UniProt Q16656); test: ATG_NRF1_CIS: Attagene CIS-FACTORIAL HepG2 Assay for human Nuclear Respiratory Factor 1 (NRF1) Orphan Gene (AID 2282987); conditions: HepG2 NRF1 cis-element reporter, Attagene multiplex; actives raise or lower the signal
# Chain of Nuclear respiratory factor 1 (Homo sapiens) (Q16656 whole entry, looked up): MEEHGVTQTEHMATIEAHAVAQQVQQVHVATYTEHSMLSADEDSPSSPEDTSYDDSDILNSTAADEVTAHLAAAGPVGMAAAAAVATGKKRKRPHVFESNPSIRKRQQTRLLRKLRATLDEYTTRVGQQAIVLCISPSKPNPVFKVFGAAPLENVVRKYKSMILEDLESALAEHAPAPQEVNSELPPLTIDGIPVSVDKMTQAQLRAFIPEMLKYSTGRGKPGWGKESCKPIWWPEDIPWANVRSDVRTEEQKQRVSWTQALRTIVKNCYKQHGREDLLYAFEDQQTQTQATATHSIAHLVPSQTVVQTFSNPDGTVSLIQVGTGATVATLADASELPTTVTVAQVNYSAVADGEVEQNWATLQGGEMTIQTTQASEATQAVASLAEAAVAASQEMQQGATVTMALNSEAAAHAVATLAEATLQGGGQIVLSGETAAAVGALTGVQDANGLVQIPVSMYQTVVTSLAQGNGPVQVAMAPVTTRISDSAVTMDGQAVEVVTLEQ
# Method in brief: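 Reporter mRNA induction or loss in HepG2 cells after 24 h dosing; cis-regulated reporter constructs report endogenous transcription-factor activity. Quantified by RT-PCR/capillary electrophoresis fluorescence, DMSO-referenced.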
# [10] = ATG_NFI_CIS: Attagene CIS-FACTORIAL HepG2 Assay for human Nuclear Factor I (NFI) (AID 2282989); conditions: HepG2 cis-regulatory reporter, NFI response element transcription; actives raise or lower the signal
# Method in brief: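 Read-out: reporter mRNA via RT-PCR plus capillary electrophoresis with fluorescence detection. Transiently transfected HepG2 (endogenous TF activity on cis promoters), 24 h compound exposure; gain or loss of signal fitted against DMSO.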
# [11] = biological target: Peroxisome proliferator-activated receptor gamma (Homo sapiens) (UniProt P37231); test: ATG_PPARg_TRANS: Attagene TRANS-FACTORIAL HepG2 Assay for human Peroxisome Proliferator-activated Receptor-gamma (PPARg) (AID 2283007; active means hit-call score of the fitted dose curve at least 0.9, where 1 is the maximum)
# Chain of Peroxisome proliferator-activated receptor gamma (Homo sapiens) (P37231 whole entry, looked up, the tested form may be a part): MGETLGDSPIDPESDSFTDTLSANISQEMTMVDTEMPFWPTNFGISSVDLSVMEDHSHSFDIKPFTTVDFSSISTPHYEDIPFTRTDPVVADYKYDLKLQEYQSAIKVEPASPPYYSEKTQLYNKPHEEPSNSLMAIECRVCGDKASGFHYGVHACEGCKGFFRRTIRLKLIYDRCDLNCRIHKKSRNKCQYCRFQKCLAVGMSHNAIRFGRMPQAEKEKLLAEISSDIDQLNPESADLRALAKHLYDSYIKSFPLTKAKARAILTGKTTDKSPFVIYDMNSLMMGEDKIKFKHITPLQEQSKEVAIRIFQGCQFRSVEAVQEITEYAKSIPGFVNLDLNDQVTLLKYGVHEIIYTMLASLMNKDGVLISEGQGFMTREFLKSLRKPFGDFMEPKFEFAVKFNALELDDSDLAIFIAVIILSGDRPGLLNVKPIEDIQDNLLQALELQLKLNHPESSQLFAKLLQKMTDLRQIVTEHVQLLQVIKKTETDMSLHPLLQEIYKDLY
# Method in brief: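 Chimeric NR-Gal4 transactivation is measured in transiently transfected HepG2 cells by reporter mRNA induction at 24 h. Detection uses RT-PCR with fluorescent labelling and capillary electrophoresis; DMSO defines baseline.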
# [12] = biological target: Nuclear receptor subfamily 1 group I member 2 (Homo sapiens) (UniProt O75469); test: ATG_PXR_TRANS: Attagene TRANS-FACTORIAL HepG2 Assay for human Pregnane X Receptor (PXR) (AID 2283008; active means hit-call score of the fitted dose curve at least 0.9, where 1 is the maximum)
# Chain of Nuclear receptor subfamily 1 group I member 2 (Homo sapiens) (O75469 whole entry, looked up, the tested form may be a part): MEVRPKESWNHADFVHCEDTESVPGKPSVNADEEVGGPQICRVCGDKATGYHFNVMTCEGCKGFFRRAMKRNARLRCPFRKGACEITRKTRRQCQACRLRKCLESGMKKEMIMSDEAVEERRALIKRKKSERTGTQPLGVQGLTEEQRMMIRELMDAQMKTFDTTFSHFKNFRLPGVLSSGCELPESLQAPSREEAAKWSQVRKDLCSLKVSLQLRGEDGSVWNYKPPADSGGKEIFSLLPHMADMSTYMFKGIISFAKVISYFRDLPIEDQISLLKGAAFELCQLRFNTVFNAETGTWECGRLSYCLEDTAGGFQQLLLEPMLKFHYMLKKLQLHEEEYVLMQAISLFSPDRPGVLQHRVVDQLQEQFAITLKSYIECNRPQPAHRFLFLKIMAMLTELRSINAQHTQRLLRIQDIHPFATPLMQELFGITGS
# Method in brief: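 HepG2 transfected (FuGene 6) with GAL4-UAS reporter units + PXR-Gal4 chimera; dosed 24 h. Total RNA → oligo(dT) RT → PCR → 6-FAM primer extension → HpaI cut → CE. Gain-of-signal vs DMSO.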
# [13] = biological target: human Retinoid X Receptor beta (RXRb), RXRB (gene 6257) (UniProt P28702); test: ATG_RXRb_TRANS: Attagene TRANS-FACTORIAL HepG2 Assay for human Retinoid X Receptor beta (RXRb) (AID 2283013; active means hit-call score of the fitted dose curve at least 0.9, where 1 is the maximum)
# Chain of human Retinoid X Receptor beta (RXRb), RXRB (gene 6257) (P28702 whole entry, looked up, the tested form may be a part): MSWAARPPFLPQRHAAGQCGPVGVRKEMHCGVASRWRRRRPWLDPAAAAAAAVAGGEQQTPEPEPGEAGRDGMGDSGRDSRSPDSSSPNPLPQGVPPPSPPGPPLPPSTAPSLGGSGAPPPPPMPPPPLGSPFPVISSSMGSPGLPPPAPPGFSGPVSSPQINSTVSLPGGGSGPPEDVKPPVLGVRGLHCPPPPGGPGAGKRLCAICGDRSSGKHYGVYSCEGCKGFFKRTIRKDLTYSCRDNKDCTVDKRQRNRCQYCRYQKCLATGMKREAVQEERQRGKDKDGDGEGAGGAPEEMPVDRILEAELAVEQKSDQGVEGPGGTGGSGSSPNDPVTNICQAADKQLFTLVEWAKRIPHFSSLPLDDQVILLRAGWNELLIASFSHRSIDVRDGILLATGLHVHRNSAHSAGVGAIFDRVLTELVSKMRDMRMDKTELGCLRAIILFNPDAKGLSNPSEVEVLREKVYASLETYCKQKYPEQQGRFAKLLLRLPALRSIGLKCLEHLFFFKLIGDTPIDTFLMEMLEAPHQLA
# Method in brief: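 After a 24 h incubation with test chemical, transfected HepG2 cells carrying NR-Gal4 fusions and GAL4-UAS reporter transcription units yield RNA whose reporter cDNA is FAM-labelled, HpaI-cut and sized by capillary electrophoresis; increases over DMSO are scored.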
# [14] = biological target: Cellular tumor antigen p53 (Homo sapiens) (UniProt P04637); test: TOX21_p53_BLA_p3_ratio: Tox21 HCT-116 p53 Agonism Beta-lactamase Assay, Ratio, Phase 3 (AID 2283596; active means hit-call score of the fitted dose curve at least 0.9, where 1 is the maximum)
# Chain of Cellular tumor antigen p53 (Homo sapiens) (P04637 whole entry, looked up): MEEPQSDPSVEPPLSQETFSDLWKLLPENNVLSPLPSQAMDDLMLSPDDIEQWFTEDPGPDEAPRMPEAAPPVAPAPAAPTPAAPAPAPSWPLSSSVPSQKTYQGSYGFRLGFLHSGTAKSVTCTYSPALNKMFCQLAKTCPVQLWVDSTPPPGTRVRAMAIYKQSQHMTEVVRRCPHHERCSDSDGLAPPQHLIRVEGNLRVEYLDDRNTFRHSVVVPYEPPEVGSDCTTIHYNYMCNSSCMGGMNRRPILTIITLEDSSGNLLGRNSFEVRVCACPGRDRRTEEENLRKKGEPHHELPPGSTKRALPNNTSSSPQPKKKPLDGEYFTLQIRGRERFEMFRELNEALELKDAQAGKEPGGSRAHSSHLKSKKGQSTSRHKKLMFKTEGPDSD
# Method in brief: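 Cells were seeded at 4000/well, rested 5 h at 37C, then dosed with DMSO compound solutions (217-fold dilution) for 16 h. CCF4-AM substrate was loaded for 2 h at room temperature, and the 460/530 nm emission ratio was fitted for gain of signal versus DMSO.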
# [15] = biological target: Cellular tumor antigen p53 (Homo sapiens) (UniProt P04637); test: TOX21_p53_BLA_p5_ratio: Tox21 HCT-116 p53 Agonism Beta-lactamase Assay, Ratio, Phase 5 (AID 2283599; active means hit-call score of the fitted dose curve at least 0.9, where 1 is the maximum)
# Method in brief: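 Beta-lactamase reporter ratio (blue 460 nm over green 530 nm, 405 nm excitation) after 2 h CCF4-AM loading, in HCT-116 cells exposed 16 h at 37 C to compounds pinned at 217-fold dilution. Increases relative to DMSO baseline scored.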
# [16] = ATG_PBREM_CIS: Attagene CIS-FACTORIAL HepG2 Assay for human Phenobarbital-responsive Enhancer Module (PBREM) (AID 2282955); conditions: HepG2 PBREM cis-reporter, Attagene multiplexed transcription; actives raise or lower the signal
# Method in brief: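 Multiplexed cis-reporter readout in human hepatoma HepG2 cells; PBREM-regulated transcript quantified after 24 h exposure by fluorescent RT-PCR fragment analysis. Signal changes up or down fitted relative to DMSO.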
# [17] = biological target: X-box-binding protein 1 (Homo sapiens) (UniProt P17861); test: ATG_Xbp1_CIS: Attagene CIS-FACTORIAL HepG2 Assay for human X-box Binding Protein 1 (XBP1) (AID 2282972); conditions: HepG2 XBP1 cis-element reporter, Attagene multiplex; actives raise or lower the signal
# Chain of X-box-binding protein 1 (Homo sapiens) (P17861 whole entry, looked up): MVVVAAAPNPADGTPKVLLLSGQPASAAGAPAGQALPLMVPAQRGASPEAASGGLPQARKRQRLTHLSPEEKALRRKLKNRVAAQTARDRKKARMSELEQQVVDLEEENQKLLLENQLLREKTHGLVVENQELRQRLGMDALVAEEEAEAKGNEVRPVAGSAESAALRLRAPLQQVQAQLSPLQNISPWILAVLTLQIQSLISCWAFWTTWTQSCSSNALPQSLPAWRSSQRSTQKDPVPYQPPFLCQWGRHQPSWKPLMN
# Method in brief: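 Multiplexed cis-reporter readout in transfected HepG2 liver cells. Exposure lasted 24 hours. Activity in either direction was fitted against DMSO as negative control and baseline.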
# [18] = biological target: Cellular tumor antigen p53 (Homo sapiens) (UniProt P04637); test: TOX21_p53_BLA_p4_ratio: Tox21 HCT-116 p53 Agonism Beta-lactamase Assay, Ratio, Phase 4 (AID 2283601; active means hit-call score of the fitted dose curve at least 0.9, where 1 is the maximum)
# Method in brief: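 Signal is the blue/green (460nm/530nm) ratio of cleaved versus uncleaved CCF4-AM substrate, read after 2 h substrate loading. Cells were HCT116 carrying the p53-responsive beta-lactamase reporter, dosed 16 h at 37C, 5% CO2; CellTiter-Glo measured in parallel.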
# [19] = ATG_E_Box_CIS: Attagene CIS-FACTORIAL HepG2 Assay for human Enhancer Box (E-box) (AID 2282936); conditions: HepG2 E-box cis-reporter transcription, actives raise or lower the signal
# Method in brief: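 Fluorescent reporter fragments separated by capillary electrophoresis gave the signal; mRNA came from HepG2 cells transfected with cis-element reporters and treated 24 h. Curves fitted bidirectionally relative to DMSO controls.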
# [20] = biological target: Retinoic acid receptor RXR-alpha (Homo sapiens) (UniProt P19793); test: ATG_RXRa_TRANS: Attagene TRANS-FACTORIAL HepG2 Assay for human Retinoid X Receptor alpha (RXRa) (AID 2283012; active means hit-call score of the fitted dose curve at least 0.9, where 1 is the maximum)
# Chain of Retinoic acid receptor RXR-alpha (Homo sapiens) (P19793 whole entry, looked up, the tested form may be a part): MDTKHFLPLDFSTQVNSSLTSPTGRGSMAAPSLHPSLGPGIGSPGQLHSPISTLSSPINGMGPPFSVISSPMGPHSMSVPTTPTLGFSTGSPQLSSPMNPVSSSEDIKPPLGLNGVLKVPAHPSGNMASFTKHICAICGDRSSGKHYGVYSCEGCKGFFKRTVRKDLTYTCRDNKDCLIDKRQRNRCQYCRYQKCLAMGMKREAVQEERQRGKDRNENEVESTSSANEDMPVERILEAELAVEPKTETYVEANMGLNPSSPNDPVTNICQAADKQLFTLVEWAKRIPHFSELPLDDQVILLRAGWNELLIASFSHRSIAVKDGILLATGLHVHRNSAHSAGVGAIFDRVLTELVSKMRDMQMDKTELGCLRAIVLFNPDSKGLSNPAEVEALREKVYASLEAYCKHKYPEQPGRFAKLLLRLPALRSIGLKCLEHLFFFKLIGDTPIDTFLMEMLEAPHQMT
# Method in brief: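 Chimeric NR-GAL4 trans-activation in HepG2, 24 h treatment; reporter transcripts quantified by fluorescence on capillary electrophoresis, analysed for upward change from DMSO.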
smiles,measurement,setting,value
O=C(CCl)c1ccccc1,outcome,[1],inactive
same,outcome,[2],inactive
same,AC50,[3],8.88 µM (active)
same,outcome,[4],inactive
same,outcome,[5],inactive
same,outcome,[6],inactive
same,outcome,[7],inactive
same,outcome,[8],inactive
same,AC50,[9],54.4 µM (active)
same,outcome,[10],inactive
same,AC50,[11],16.4 µM (active)
same,outcome,[12],inactive
same,AC50,[13],33.4 µM (active)
same,AC50,[14],64.3 µM (active)
same,outcome,[14],inactive
same,outcome,[15],inactive
CC(O)CN(CC(C)O)CC(C)O (stereo not given),outcome,[2],inactive
same,outcome,[3],inactive
same,outcome,[16],inactive
same,outcome,[6],inactive
same,outcome,[17],inactive
same,outcome,[9],inactive
same,outcome,[10],inactive
same,outcome,[14],inactive
same,outcome,[15],inactive
same,outcome,[18],inactive
[CH3][Sn]([Cl])([Cl])[Cl],outcome,[1],inactive
same,outcome,[19],inactive
same,outcome,[2],inactive
same,outcome,[3],inactive
same,outcome,[16],inactive
same,outcome,[4],inactive
same,outcome,[5],inactive
same,outcome,[17],inactive
same,outcome,[7],inactive
same,outcome,[8],inactive
same,outcome,[9],inactive
same,outcome,[11],inactive
same,outcome,[12],inactive
same,outcome,[14],inactive
same,outcome,[15],inactive
same,outcome,[18],inactive
S=c1[nH]c2ccccc2[nH]1,outcome,[1],inactive
same,outcome,[19],inactive
same,outcome,[2],inactive
same,outcome,[3],inactive
same,outcome,[16],inactive
same,outcome,[6],inactive
same,outcome,[17],inactive
same,outcome,[7],inactive
same,outcome,[8],inactive
same,outcome,[9],inactive
same,outcome,[11],inactive
same,outcome,[12],inactive
same,outcome,[13],inactive
same,outcome,[14],inactive
same,outcome,[18],inactive
CC(C)(c1cc(Cl)c(O)c(Cl)c1)c1cc(Cl)c(O)c(Cl)c1,outcome,[1],inactive
same,outcome,[19],inactive
same,outcome,[3],inactive
same,outcome,[4],inactive
same,outcome,[17],inactive
same,outcome,[7],inactive
same,outcome,[8],inactive
same,outcome,[9],inactive
same,outcome,[10],inactive
same,AC50,[11],3.75 µM (active)
same,AC50,[12],1.87 µM (active)
same,outcome,[20],inactive
same,AC50,[13],9.09 µM (active)
same,AC50,[14],48.2 µM (active) and 17.7 µM (active)
same,AC50,[15],24.2 µM (active)
same,outcome,[15],inactive
same,AC50,[18],19.7 µM (active)
same,outcome,[18],inactive
O=P1(NCCCl)OCCCN1CCCl (stereo not given),outcome,[1],inactive
same,outcome,[19],inactive
same,outcome,[3],inactive
same,outcome,[16],inactive
same,outcome,[5],inactive
same,outcome,[6],inactive
same,outcome,[17],inactive
same,outcome,[7],inactive
same,outcome,[11],inactive
same,outcome,[12],inactive
